# For some assays here: Entries with a potency or affinity are not part of this list.
# Columns and labels:
# Design in all cases: scale not given: direction of the effect not stated beside the values
# [1] = molecular target: Protein translocase subunit SecA (Escherichia coli (strain K12)) (UniProt P10408); test: Assay to Identify E. coli SecA ATPase Inhibitors; format: functional; settings: 30 µM
# [2] = molecular target: T1, Ubiquitin-activating enzyme e1, putative (Leishmania donovani (strain BPK282A1)) (UniProt E9BSI1); test: Leishmania donovani Ubiquitin Activating Enzyme (LdE1); format: functional; settings: 30 µM
# T1 sequence (whole entry): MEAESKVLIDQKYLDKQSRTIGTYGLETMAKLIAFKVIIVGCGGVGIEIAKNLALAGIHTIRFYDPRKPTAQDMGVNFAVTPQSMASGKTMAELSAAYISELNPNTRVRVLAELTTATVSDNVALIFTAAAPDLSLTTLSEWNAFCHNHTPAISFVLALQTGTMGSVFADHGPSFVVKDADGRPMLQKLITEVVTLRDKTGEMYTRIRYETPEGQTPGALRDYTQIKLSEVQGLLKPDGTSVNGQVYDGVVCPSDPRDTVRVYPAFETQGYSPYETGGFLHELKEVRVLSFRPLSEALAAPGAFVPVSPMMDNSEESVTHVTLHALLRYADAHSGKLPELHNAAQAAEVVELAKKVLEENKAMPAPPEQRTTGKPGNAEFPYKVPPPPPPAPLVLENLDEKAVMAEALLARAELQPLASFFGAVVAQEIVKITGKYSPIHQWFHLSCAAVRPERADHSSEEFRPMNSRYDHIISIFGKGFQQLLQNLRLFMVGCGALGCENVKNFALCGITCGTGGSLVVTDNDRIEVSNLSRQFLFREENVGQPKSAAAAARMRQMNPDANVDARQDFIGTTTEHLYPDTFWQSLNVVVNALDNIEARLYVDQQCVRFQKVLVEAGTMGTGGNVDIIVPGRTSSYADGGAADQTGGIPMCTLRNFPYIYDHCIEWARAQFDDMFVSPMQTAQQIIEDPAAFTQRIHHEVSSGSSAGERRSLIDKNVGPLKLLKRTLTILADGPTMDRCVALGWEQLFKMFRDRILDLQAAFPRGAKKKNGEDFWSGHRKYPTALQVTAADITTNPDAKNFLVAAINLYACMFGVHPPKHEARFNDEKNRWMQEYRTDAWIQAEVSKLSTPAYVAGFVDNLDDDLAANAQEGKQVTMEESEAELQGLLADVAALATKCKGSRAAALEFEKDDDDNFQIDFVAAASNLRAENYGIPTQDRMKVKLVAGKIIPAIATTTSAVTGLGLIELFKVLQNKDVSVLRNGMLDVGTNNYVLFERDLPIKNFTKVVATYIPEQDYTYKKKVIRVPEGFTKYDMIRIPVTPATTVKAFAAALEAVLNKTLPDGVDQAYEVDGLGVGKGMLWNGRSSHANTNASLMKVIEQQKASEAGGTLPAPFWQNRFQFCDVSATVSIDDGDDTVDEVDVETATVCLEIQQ
# [3] = molecular target: AMP-activated protein kinase, AMPK (Homo sapiens) (UniProt P54646+O43741+P54619+Q9UGJ0+Q9Y478+Q13131+Q9UGI9); test: AMP-dependent Kinase enzyme assay. An in vitro enzyme assay that detects ADP turnover that is directly proportional to AMPK activity. This uses naive AMPK that is activated during the assay with MK-8722; format: functional; settings: 30 µM
# [4] = molecular target: Sialic acid-binding Ig-like lectin 9 (Homo sapiens) (UniProt Q9Y336); test: Hs-Siglec9 ALPHAscreen SOP 20170721; settings: 10 µM
# Trypanosoma cruzi = test: Trypanosoma cruzi phosphomannomutase and mannose-1-phosphate guanylyltransferase assay; format: functional; settings: 10 µM
# [5] = molecular target: T2, Arginase-2, mitochondrial (Homo sapiens) (UniProt P78540); test: in vitro enzyme assay to detect the production of urea directly proportional to the activity of Arginase II; format: functional; settings: 33.3 µM; further: in the data most compounds retested in dose-response had high values
# T2 sequence (whole entry): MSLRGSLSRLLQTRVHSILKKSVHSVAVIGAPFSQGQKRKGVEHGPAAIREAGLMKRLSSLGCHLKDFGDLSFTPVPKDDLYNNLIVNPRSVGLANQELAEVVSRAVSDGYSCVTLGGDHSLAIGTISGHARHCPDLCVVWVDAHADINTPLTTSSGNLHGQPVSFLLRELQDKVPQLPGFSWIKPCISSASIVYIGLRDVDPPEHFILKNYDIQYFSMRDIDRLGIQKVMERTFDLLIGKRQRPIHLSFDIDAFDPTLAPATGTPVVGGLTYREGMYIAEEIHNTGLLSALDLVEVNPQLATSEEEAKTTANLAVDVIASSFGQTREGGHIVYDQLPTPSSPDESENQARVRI
# [6] = molecular target: T3, Proteasome subunit beta (Trypanosoma cruzi) (UniProt O96673); test: Trypanosoma cruzi proteasome chymotrypsin-like activity (TcProtChymo) assay.; further: in the data most compounds retested in dose-response had high values; format: functional; settings: 9.37 µM
# T3 sequence (whole entry): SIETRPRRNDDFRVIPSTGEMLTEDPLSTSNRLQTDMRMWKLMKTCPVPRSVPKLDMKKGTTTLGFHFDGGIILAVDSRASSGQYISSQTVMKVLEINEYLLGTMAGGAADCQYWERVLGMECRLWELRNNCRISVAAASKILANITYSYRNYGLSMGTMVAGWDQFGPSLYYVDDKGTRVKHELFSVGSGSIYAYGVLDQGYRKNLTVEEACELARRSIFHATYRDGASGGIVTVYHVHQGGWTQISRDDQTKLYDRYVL
# Homo sapiens = organism: Homo sapiens; test: To identify inhibition of the IFN signalling (Jak-Stat) pathway via expression of an eGFP reporter gene under the control of an IFN-stimulated response element (ISRE) containing MxA promoter.; format: functional; settings: 30 µM
# [7] = molecular target: T4, Tyrosyl-tRNA synthetase, putative (Trypanosoma cruzi (strain CL Brener)) (UniProt Q4DSP6); test: Trypanosoma cruzi tyrosyl tRNA synthetase (TcYRS) _High Tyrosine SOP; format: functional; settings: 30 µM; further: in the data most compounds retested in dose-response had high values
# T4 sequence (whole entry): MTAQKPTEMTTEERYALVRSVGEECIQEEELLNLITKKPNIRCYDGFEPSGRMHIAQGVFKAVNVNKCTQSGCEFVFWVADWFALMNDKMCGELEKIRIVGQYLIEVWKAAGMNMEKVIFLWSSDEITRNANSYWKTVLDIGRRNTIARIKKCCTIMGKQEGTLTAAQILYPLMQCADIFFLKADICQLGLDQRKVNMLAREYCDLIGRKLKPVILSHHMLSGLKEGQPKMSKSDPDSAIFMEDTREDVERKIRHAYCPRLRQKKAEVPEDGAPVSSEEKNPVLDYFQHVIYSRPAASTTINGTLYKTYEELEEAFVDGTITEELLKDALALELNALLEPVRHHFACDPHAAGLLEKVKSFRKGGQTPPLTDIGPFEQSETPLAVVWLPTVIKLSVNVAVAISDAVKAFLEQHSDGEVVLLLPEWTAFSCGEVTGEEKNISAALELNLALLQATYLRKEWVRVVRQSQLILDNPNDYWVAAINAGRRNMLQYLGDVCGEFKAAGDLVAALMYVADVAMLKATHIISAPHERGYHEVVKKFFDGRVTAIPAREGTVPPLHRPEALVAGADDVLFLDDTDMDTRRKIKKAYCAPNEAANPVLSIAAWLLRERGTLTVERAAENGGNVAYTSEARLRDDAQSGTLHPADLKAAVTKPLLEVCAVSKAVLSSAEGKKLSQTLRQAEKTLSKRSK
# [8] = molecular target: T4, Tyrosyl-tRNA synthetase, putative (Trypanosoma cruzi (strain CL Brener)); test: Trypanosoma cruzi tyrosyl tRNA synthetase (TcYRS) SOP; format: functional; settings: 30 µM
# [9] = molecular target: Chromo domain-containing protein 1 (Saccharomyces cerevisiae (strain ATCC 204508 / S288c) (Baker's yeast)) (UniProt P32657); test: ScCHD-1 Enzyme Inhibition Assay; format: functional; settings: 30 µM; further: in the data most compounds retested in dose-response had high values
# Chromo domain-containing protein 1 (Saccharomyces cerevisiae (strain ATCC 204508 / S288c) (Baker's yeast)), sequence (P32657 whole entry, the tested form may be a part): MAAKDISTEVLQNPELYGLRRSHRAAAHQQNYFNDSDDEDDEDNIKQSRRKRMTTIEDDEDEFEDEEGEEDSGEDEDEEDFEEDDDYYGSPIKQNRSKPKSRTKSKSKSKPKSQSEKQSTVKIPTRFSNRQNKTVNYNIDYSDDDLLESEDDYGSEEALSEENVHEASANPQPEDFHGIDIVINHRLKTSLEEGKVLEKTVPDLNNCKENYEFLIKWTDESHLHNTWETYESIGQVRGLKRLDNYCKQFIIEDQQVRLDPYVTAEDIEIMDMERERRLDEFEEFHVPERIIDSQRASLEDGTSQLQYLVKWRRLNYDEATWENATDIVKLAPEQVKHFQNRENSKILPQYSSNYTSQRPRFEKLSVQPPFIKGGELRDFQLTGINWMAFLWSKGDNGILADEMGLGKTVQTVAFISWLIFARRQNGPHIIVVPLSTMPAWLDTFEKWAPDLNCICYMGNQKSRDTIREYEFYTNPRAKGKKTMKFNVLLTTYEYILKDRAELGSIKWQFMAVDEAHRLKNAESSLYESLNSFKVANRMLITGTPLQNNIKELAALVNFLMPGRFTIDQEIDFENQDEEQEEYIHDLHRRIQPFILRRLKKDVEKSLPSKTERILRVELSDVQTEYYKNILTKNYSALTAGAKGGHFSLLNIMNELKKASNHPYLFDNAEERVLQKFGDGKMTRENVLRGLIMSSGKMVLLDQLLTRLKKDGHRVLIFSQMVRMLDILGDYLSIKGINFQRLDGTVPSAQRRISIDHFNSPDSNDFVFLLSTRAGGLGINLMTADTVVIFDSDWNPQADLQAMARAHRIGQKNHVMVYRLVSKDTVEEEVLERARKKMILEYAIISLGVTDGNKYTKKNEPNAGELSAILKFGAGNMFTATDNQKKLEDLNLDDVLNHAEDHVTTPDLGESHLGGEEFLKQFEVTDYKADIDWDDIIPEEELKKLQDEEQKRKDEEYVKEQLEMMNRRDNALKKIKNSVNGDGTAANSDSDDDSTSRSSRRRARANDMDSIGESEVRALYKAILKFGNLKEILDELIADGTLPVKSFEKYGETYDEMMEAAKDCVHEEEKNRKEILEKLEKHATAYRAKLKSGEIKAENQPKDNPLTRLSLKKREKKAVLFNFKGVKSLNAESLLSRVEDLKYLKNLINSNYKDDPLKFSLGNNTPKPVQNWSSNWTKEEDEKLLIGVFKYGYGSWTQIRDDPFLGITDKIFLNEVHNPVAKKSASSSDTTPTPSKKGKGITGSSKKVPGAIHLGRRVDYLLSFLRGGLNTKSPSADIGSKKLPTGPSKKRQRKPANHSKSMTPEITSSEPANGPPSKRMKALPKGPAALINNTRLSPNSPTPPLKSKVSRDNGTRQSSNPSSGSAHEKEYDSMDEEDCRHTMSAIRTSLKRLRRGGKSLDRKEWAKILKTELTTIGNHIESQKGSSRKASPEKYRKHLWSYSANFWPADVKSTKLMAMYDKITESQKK
# Sialic acid-binding Ig-like lectin 9 (Homo sapiens), sequence (Q9Y336 whole entry): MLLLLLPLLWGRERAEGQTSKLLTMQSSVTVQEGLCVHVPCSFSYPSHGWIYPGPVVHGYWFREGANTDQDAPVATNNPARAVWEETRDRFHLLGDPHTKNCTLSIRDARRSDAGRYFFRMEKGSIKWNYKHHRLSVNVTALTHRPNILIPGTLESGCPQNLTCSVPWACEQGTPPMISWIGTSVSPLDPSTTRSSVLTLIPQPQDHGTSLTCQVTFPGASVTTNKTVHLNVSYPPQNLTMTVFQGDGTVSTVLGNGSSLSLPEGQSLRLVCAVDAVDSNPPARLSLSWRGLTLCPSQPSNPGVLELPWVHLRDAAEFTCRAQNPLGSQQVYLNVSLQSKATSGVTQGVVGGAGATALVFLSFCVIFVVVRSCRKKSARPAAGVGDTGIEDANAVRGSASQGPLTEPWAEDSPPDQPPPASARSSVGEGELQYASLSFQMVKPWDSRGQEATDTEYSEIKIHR
# Protein translocase subunit SecA (Escherichia coli (strain K12)), sequence (P10408 whole entry): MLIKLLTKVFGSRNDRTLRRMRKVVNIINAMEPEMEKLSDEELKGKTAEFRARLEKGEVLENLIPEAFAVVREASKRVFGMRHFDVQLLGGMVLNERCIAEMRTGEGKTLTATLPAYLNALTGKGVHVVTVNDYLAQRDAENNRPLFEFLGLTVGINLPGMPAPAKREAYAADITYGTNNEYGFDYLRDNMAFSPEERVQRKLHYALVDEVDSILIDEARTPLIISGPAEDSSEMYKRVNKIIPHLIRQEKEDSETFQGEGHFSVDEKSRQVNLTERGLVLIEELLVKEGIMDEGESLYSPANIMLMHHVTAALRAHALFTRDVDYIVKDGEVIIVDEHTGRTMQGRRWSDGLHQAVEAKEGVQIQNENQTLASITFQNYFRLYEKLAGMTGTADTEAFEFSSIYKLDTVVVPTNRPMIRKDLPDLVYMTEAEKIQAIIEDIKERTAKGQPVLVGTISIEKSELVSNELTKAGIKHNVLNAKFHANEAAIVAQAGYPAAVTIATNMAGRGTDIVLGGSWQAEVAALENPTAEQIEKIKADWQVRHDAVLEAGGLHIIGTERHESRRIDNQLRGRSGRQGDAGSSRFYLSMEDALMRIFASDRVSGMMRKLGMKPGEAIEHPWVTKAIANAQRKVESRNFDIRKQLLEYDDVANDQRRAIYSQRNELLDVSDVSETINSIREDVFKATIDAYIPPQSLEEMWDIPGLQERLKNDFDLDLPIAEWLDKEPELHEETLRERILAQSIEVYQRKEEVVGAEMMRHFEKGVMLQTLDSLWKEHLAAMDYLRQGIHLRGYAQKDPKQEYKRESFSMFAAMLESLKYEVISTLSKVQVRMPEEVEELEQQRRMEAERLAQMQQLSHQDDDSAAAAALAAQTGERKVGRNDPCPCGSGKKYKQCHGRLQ
SMILES,Percent Effect [1],Percent Effect [2],Percent Effect [3],Percent Effect [4],Percent Effect (Trypanosoma cruzi),Percent Effect [5],Percent Effect [6],Percent Effect (Homo sapiens),Percent Effect [7],Percent Effect [8],Percent Effect [9]
Cc1nn(C)c(C)c1C1CCCN1C(=O)c1ccc(Cl)o1 (configuration not stated),-4.75%,2.7%,0.29%,-6.5%,4.88%,-3.33%,1.27%,5.89%,4.95%,-6.1%,1.72%
O=C1NC2(CCN(C(=O)c3ccccc3)CC2)CC1c1cccnc1 (configuration not stated),-4.51%,-2.74%,-3.55%,5.92%,9.32%,-6.39%,2.65%,-28.6%,6.25%,13.6%,-2.24%
COc1ccccc1[C@@H]1CN(C(=O)c2csc(C)n2)C[C@H]1C(=O)O,-2.85%,1.39%,-3.07%,-2.56%,-0.0972%,5.3%,16.7%,-4.31%,12.6%,17.9%,-3.19%
Cn1nc(C#N)c2c1CN(C(=O)c1cccnc1)CCC2,-4.61%,2.6%,-0.491%,-7%,-2.66%,-1.94%,3.13%,6.32%,-2.12%,-6.41%,-0.821%
O=C1CC[C@@H]2[C@@H](CCN2C(=O)c2ccsc2)N1CC1CC1,-4.27%,-2.7%,6.58%,-0.934%,4.2%,2.23%,21.4%,-14.4%,4.32%,7.69%,2.18%
CC(C)OCCCNC(=O)CS(=O)(=O)Cc1ccc(Cl)c(Cl)c1,-6.75%,5.2%,9.19%,-7.16%,-5.8%,-1.78%,9.63%,33.8%,3.88%,12.2%,-5.85%
Cc1noc2ncc(C(=O)N3CCCC3c3ccncc3)cc12 (configuration not stated),-7.65%,20.2%,-6.44%,0.762%,10.1%,-3.42%,17.4%,21.9%,5.42%,24.1%,-9.53%
Cc1cnn(CCC(=O)N2CCCC(c3nc(C)no3)C2)c1 (configuration not stated),-3.87%,24.3%,-8.95%,-1.06%,5.94%,-4.41%,16.9%,11.1%,4.43%,23.5%,-10.1%
Cc1nc(NCCc2ccc(Cl)cc2)cc(C(=O)N2CCCCC2)n1,-1.97%,7.79%,7.85%,-0.26%,-8.16%,-16.6%,22.6%,10.8%,0%,1.24%,-2.69%
CC(NC(=O)NCCCc1n[nH]c(N)c1C#N)c1cccs1 (configuration not stated),-4.67%,22.8%,38.5%,-12.2%,6.52%,-14.1%,16.6%,15.9%,8.37%,24.1%,-7.24%
CC(O)CNC(=O)NCc1ccc(N2CCNC(=O)C2)cc1 (configuration not stated),-3.56%,20.8%,-9.88%,10.6%,2.06%,-0.712%,4.73%,-4.97%,11.7%,21.9%,-11.2%
O=C1COc2ccc(C(=O)NS(=O)(=O)c3ccc(F)cc3F)cc2N1,-2.51%,-7.89%,6.3%,-2.06%,2.15%,-4.32%,-1.78%,-9.03%,4.43%,3.7%,6.46%
CCc1nnc2n1CCN(CC(=O)Nc1cc(C(C)(C)C)nn1C)C2,-1.62%,5.26%,1.91%,0.565%,-3.38%,4.6%,2.17%,2.83%,3.43%,9.76%,2.88%
c1cnc(N2CCOCC3(CCCN(CC4CC4)C3)C2)cn1 (configuration not stated),-1.84%,5.33%,1.73%,4.28%,-1.74%,-52.5%,6.84%,-10.7%,4.17%,5%,-4.17%
CCO[C@@H]1CCN(C(=O)c2cscn2)[C@@H]1Cc1cnn(C)c1,-1.12%,0%,9.65%,4.98%,-5.12%,2.1%,-1.15%,1.8%,2.13%,3.85%,1.69%
CC(C)(N)CN1CCC(c2nnc(CN3CCCC3)n2C2CC2)CC1,-7.06%,8%,3.2%,2.76%,-0.0974%,5.73%,15.5%,8.71%,2.73%,6.17%,-4.27%
CC(O)CN1CCN(C(=O)CN(C)c2ccc(Cl)cn2)CC1 (configuration not stated),-0.0278%,-2.7%,-4.09%,7.01%,-1.93%,-2.38%,14.8%,14.1%,4.76%,7.32%,-3.67%
CC1COCCN1Cc1nc(-c2cccc(Br)c2)no1 (configuration not stated),-3.43%,13.5%,7.49%,1.61%,-8.4%,2%,17.7%,24.7%,0.493%,1.24%,-8.7%
Cc1nc(O)c2nnn(C[C@H]3CCCN3C(=O)c3cccc(F)c3)c2n1,-3.34%,-1.35%,8.18%,1.91%,-3.36%,-3.48%,-0.936%,9.46%,2.15%,1.3%,7.79%
CCn1ccnc1CN1CCCN(C(=O)c2sccc2C#N)CC1,-2.7%,-2.53%,1.18%,1.09%,0.472%,1.52%,-4.01%,-12.1%,6.4%,8.86%,0.721%
CC(C)n1cc(C(=O)N2Cc3ccccc3OC3(CCOCC3)C2)cn1,-4.16%,9.46%,5.88%,-5.24%,-8.1%,-9.05%,14.5%,28.1%,-3.23%,-1.3%,-13.3%
COc1cc(CNCc2ccc(C(C)O)cc2)cc2c1OCO2 (configuration not stated),-4.95%,18.9%,2.1%,10.4%,8.45%,0.185%,20.8%,15.6%,9.9%,28.1%,-9.5%

# Source: ChEMBL document CHEMBL3988442, “University of Dundee, Small-Polar-MMV Screening Library” (2021)
